About 83,000 compounds went through this panel and 20% of them were active in at least one assay; those are over-represented in the sample as a whole.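 Values shown are percent growth following 48 h exposure of cells in 96-well plates to a single concentration of compound; below 10 was considered active.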 Values without a mark were called inactive. The source made the active and inactive calls.

Holding throughout (test): NCI-60 one-dose screen, 48 h (100 = growth as untreated, 0 = no growth, -100 = all killed)
What all share (settings): 10 µM

The test system of assay [1] is HCT-15 colon.
In assay [2] the test system is HT29 colon.
Assay [3] has as its system SNB-75 CNS.
Assay [4] relates to SNB-19 CNS.
Assay [5] has as its system U251 CNS.
Assay [6] relates to PC-3 prostate.
The subject of assay [7] is SK-MEL-5 melanoma.
For assay [8], the system named is UACC-62 melanoma.
The subject of assay [9] is LOX IMVI melanoma.
The subject of assay [10] is SK-MEL-28 melanoma.
In assay [11] the test system is SK-MEL-2 melanoma.
The test system of assay [12] is EKVX NSCLC.
Assay [13] relates to SN12C renal.
Assay [14] concerns UO-31 renal.
The subject of assay [15] is TK-10 renal.
The subject of assay [16] is ACHN renal.
Assay [17] relates to CAKI-1 renal.
In assay [18] the test system is A498 renal.
Assay [19] relates to CCRF-CEM leukemia.

Turning to `CNC(=O)c1cc(-c2ccc(NC(=O)Nc3ccc(C)cc3)cc2)nc2cccnc12`, the growth is 93.6% in assay [1]; 99.2% in assay [2]; 107% in [3]; 91.7% in assay [4]; 101% in [5]; 87.1% in assay [6]. Further, the growth in assay [7] is 95.4%; in [8], 83.8%; in assay [9] it was 101%; in assay [10] it was 118%; in assay [11] it was 103%; in assay [12], 99.4%. Moreover, the growth in assay [13] is 101%; in assay [14], 63.9%; in assay [15], 108%; in assay [16], 92.3%; in assay [17], 92.8%; in assay [18], 95.4%. The growth in assay [19] is 93.5%.

On to `C#Cc1ccc(S(=O)(=O)Nc2cccc(-c3csc(NC(C)=O)n3)c2)cc1`, for which the growth in assay [1] is 67.1%; in [2], 71.4%; in [3], 60.4%; in [4] it was 83.6%; in assay [5], 81.8%; in assay [6], 62.3%. For the same compound, the growth in assay [7] is 43.2%; in assay [8] it was 48.7%; in [9], 54.6%; in [10], 89.4%; in assay [11], 81.5%; in assay [12], 57.9%. Moreover, the growth in [13] was 79%; in assay [14] it was -81.1% (active); in assay [15] it was 81.7%; in assay [16], 82.6%; in [17], 65.3%; in assay [18] it was 96%. Besides, in assay [19], the growth is 49.5%.

Take `CC1(C)CC[C@]2(C(=O)O)CC[C@]3(C)C(=CC[C@@H]4[C@@]5(C)C/C(=C/c6ccncc6)[C@H](O)C(C)(C)[C@@H]5CC[C@]43C)[C@@H]2C1`: the growth in [1] was 15.7%; in assay [2], 35.3%; in [3], 35.5%; in assay [4], 41.8%; in assay [5], 28.9%; in assay [6], 28.2%. For the same compound, the growth was -23.2% (active) in [7]; 52.6% in assay [8]; 28.7% in [9]; 46.3% in assay [10]; 55.4% in assay [11]; 30.1% in [12]. Moreover, the growth was 55% in [13]; 32.9% in assay [14]; 46.9% in assay [15]; 25.7% in assay [16]; 35.6% in [17]; 65% in assay [18]. Further, the growth in assay [19] is 21%.

On to `Cc1ccc(NC(=O)NCn2c(=O)[nH]c3ccccc3c2=O)cc1`, for which the growth in [1] is 92.1%; in assay [2] it was 109%; in assay [3] it was 29%; in assay [4], 52.6%; in assay [5], 61.5%; in assay [6] it was 84.1%. Also, the growth is 85.1% in [7]; 60.9% in [8]; 83.7% in assay [9]; 94.5% in assay [10]; 93.1% in [11]; 87.6% in assay [12]. In addition, the growth is 68.6% in assay [13]; 44.5% in assay [14]; 72.5% in assay [15]; 35% in assay [16]; 61.4% in assay [17]; 90.4% in assay [18]. Besides, in [19], the growth is 97.5%.

Turning to `CCCCCc1ccc(S(=O)(=O)N(C(C)=O)c2cc(-c3csc(N(C)C(C)=O)n3)ccc2N2CCN(C)CC2)cc1`, the growth in assay [1] was -89.7% (active); in assay [2], -52.5% (active); in [3], 73%; in [4], 32.2%; in [5], -36.2% (active); in assay [6] it was 26.5%. The growth was -16% (active) in assay [7]; -88.2% (active) in assay [8]; -99.8% (active) in assay [9]; -94.3% (active) in assay [10]; 35.1% in assay [11]; 62.7% in [12]. The growth in assay [13] is 21.2%; in assay [14], 41.8%; in assay [15], 76.7%; in [16] it was 30.1%; in [17], 31.8%; in assay [18], 123%. For the same compound, the growth in assay [19] is -7.22% (active).

Take `CC1(C)CC[C@]2(C(=O)Nc3ccccc3)CC[C@]3(C)C(=CC[C@@H]4[C@@]5(C)CC[C@H](N)C(C)(C)[C@@H]5CC[C@]43C)[C@H]2C1`: the growth in [1] is -71.4% (active); in assay [2] it was 21.8%; in assay [3] it was 95.6%; in [4] it was 100%; in assay [5], -47.5% (active); in assay [6], 75.8%. The growth in assay [7] was 94.5%; in assay [8], 115%; in assay [9], -98.7% (active); in [10] it was 109%; in assay [11], 107%; in [12], 90.5%. For the same compound, the growth in assay [13] is 87.7%; in [14], 71.5%; in [15] it was 107%; in assay [16], 90.3%; in assay [17] it was 79.9%; in [18], 131%. In addition, the growth in assay [19] is 32.6%.

As for `C=C1CC[C@H](C(=C)C)[C@H]2C=C(C)C(=O)C3=C(C(=O)[C@@](C)(O)C3)[C@H]12`, the growth in assay [1] is -80.8% (active); in assay [2] it was -37.6% (active); in assay [3], -71% (active); in [4] it was -90.9% (active); in [5], -95.9% (active); in assay [6] it was -73.2% (active). Further, the growth in assay [7] is -90.4% (active); in assay [8] it was -53.5% (active); in assay [9], -75.9% (active); in [10] it was -89.2% (active); in [11] it was -88.6% (active); in assay [12], -78.5% (active). Besides, the growth is -50.8% (active) in assay [13]; -99.8% (active) in assay [14]; -97% (active) in [15]; -98.3% (active) in assay [16]; -78.9% (active) in assay [17]; -93.2% (active) in assay [18]. In [19], the growth is -5.05% (active).

With `Cc1cc(C)nc(SCC(=O)Nc2ccc(S(N)(=O)=O)cc2)n1`, the growth is 104% in [1]; 118% in assay [2]; 127% in assay [3]; 94.1% in assay [4]; 101% in [5]; 98.2% in [6]. The growth in assay [7] was 97.2%; in assay [8], 96.7%; in assay [9], 96.7%; in assay [10] it was 110%; in [11], 103%; in assay [12], 99.8%. The growth in assay [13] was 105%; in assay [14], 87.1%; in assay [15] it was 102%; in assay [16] it was 101%; in [17], 96.5%; in assay [18], 123%. Also, the growth in assay [19] is 97.1%.

The values above are taken from PubChem BioAssay (NCI).
